Assay results taken from ChEMBL document CHEMBL3988442, “University of Dundee, Small-Polar-MMV Screening Library” (2021).
The campaign covered roughly 53,000 compounds. About 900 (1.7%) showed an effect of 50% or more. Only a selection was taken, and strong results are over-represented in it overall.

System: Mycobacterium tuberculosis
Assay: Cornell - Phenotypic assay to identify agents that inhibit growth of Mycobacterium tuberculosis
Format: functional
Design: scale not given: direction of the effect not stated beside the values
Details: 10 mM as filed; unlikely as a test dose

First: O[C@@H]1CN(c2cnc3ccccc3n2)CC[C@H]1c1ccc2c(c1)OCO2
Second: O[C@@H]1CN(c2nc3ccccc3o2)CC[C@H]1c1ccc2c(c1)OCO2
The “Percent Effect” value of the first is higher: 102.9% for the first, 1.12% for the second.

Going from `O[C@@H]1CN(c2nc3ccccc3s2)CC[C@H]1c1ccc2c(c1)OCO2` to `O=C1C(Sc2nnnn2C2CC2)CCN1c1ccccc1F` (stereo unspecified), the “Percent Effect” value falls from 18.1% to -21.88%.

Going from `COc1cccc(CNC(=O)CN2CCCC(Cn3cncn3)C2)c1` (stereo unspecified) to `Cc1cnn(CC2CCCN2C(=O)c2cccc(S(C)(=O)=O)c2)c1` (stereo unspecified), the “Percent Effect” value rises from -43.6% to 1.06%.

Compared with `Cc1cnn(C2CN(Cc3nnc(-c4ccccc4Cl)o3)C2)c1`, `Cc1ccc(-c2nnc(CN3CC(n4cc(C)cn4)C3)o2)cc1` is higher in “Percent Effect” value: -48.85% for the first, 82.45% for the second.

Going from `Cc1cnn(C2CN(Cc3nnc(Cc4ccccc4)o3)C2)c1` to `Cc1cnn(C2CN(Cc3nc(-c4ccccc4C)no3)C2)c1`, the “Percent Effect” value falls from 75.37% to -13.18%.

Compared with `Cc1cnn(C2CN(Cc3nc(C(C)(C)C)no3)C2)c1`, `Cc1cnn(C2CN(Cc3nc(-c4ccsc4)no3)C2)c1` is higher in “Percent Effect” value: -9.455% for the first, 18.79% for the second.

Going from `Cc1cnn(C2CN(Cc3nc(-c4ccccn4)no3)C2)c1` to `Cc1cnn(C2CN(Cc3nc(-c4cccnc4)no3)C2)c1`, the “Percent Effect” value rises from -25.23% to 3.209%.

Going from `Cc1cccc(-c2noc(CN3CC(n4cc(C)cn4)C3)n2)c1` to `Cc1ccc(-c2noc(CN3CC(n4cc(C)cn4)C3)n2)cc1`, the “Percent Effect” value falls from 51.38% to 41.03%.

Going from `Cc1cc(C)n(C2CN(Cc3nc4cc(Cl)ccc4n3C)C2)n1` to `Cc1cnn(C2CN(Cc3nc4cc(Cl)ccc4n3C)C2)c1`, the “Percent Effect” value rises from -28.71% to 63.15%.

Compared with `CCOc1ccccc1-n1c(C2CC(=O)N(C)C2)n[nH]c1=O` (stereo unspecified), `CNC(=O)Cn1c(-c2ccco2)nn(-c2ccccc2OC)c1=O` is higher in “Percent Effect” value: -16.7% for the first, -0.5787% for the second.

Compared with `Cc1c[nH]c(CN(C)C(=O)[C@]23CNC[C@H]2CNC3)n1`, `CN(C)CC1(O)CCN(C(=O)Cc2ccc3c(c2)CCC3)C1` (stereo unspecified) is higher in “Percent Effect” value: -19.02% for the first, 59.81% for the second.

First: O=C(Nc1ccnn1Cc1ccc(Cl)cc1)C1CCS(=O)(=O)C1 (stereo unspecified)
Second: CCN(C(=O)Cc1ccc(NC(=O)NC2CC2)cc1)c1ccccc1
The “Percent Effect” value of the first is lower: -30.31% for the first, -6.305% for the second.

Going from `CC(C)(C)C(=O)NS(=O)(=O)c1ccc(F)cc1C(F)(F)F` to `CC(C)(C)CNC(=O)c1ccc(C(=O)O)nc1`, the “Percent Effect” value falls from 31.3% to 11.56%.

Compared with `CC(=O)N1CCC(Cc2cnc(Nc3cc(C)on3)cn2)CC1`, `Cc1ccc(C(=O)NCc2ccnc(C3CCCOC3)n2)s1` (stereo unspecified) is higher in “Percent Effect” value: -2.54% for the first, 2.557% for the second.

Going from `Nc1nonc1C(=O)N1Cc2ccccc2OC2(CCOCC2)C1` to `O=C(C1CCOCC1)N1CCC(O)(Cn2ccc3ccncc32)CC1`, the “Percent Effect” value rises from -22.02% to -3.808%.

First: COc1ccc(-c2cn([C@H](CO)CC(C)C)nn2)cn1
Second: CC(c1cccnc1)N(C)C(=O)NCCOc1ccc(C#N)cc1 (stereo unspecified)
The “Percent Effect” value of the first is higher: 26.72% for the first, 12.58% for the second.

First: COC(=O)Cn1c(=O)nc2n1C(=O)N(c1ccc(F)cc1)C2
Second: CCN(C(=O)Cc1ccc(NCc2ncc[nH]2)cc1)c1ccccc1
The “Percent Effect” value of the first is lower: 8.177% for the first, 52.94% for the second.

Compared with `Cc1noc([C@]23COC[C@H]2CN(C(=O)COC2CCCC2)C3)n1`, `C[C@@H]1CN(C(=O)C2CCS(=O)(=O)CC2)CC[C@@]1(O)C1CCOCC1` is higher in “Percent Effect” value: 1.713% for the first, 26.03% for the second.

Going from `Cc1cc(C)n(CCN2CCC(N(C)Cc3nnc(C)n3C)C2)n1` (stereo unspecified) to `Cc1nn(C)c(Cl)c1C1CCCN1C(=O)c1cnc[nH]1` (stereo unspecified), the “Percent Effect” value rises from -7.03% to 8.572%.

Compared with `CCN(C(=O)Cc1ccc(NCc2nccn2C)cc1)c1ccccc1`, `Cc1cc(NS(=O)(=O)c2ccccc2F)ccc1-n1cccc1C(=O)O` is higher in “Percent Effect” value: 9.386% for the first, 63.88% for the second.

Compared with `CN(CC(=O)NCCc1ccccn1)C(=O)c1cccs1`, `CNC(=O)C(C)CN(C)C(=O)Nc1cc(F)cc(Br)c1` (stereo unspecified) is higher in “Percent Effect” value: -9.987% for the first, 72.87% for the second.

Compared with `CN(CC(O)C1CC1)C(=O)Nc1cc(F)cc(Br)c1` (stereo unspecified), `CC(O)CCN(C)C(=O)Nc1cc(F)cc(Br)c1` (stereo unspecified) is higher in “Percent Effect” value: 5.584% for the first, 23% for the second.

Going from `Cn1nc(C2CN(S(C)(=O)=O)C2)c2nccnc21` to `Cc1cc(CN2C[C@@H]3COC[C@@H](C(=O)N4CCCCO4)[C@@H]3C2)oc1C.O=C(O)C(F)(F)F`, the “Percent Effect” value rises from -1.799% to 19.33%.

Going from `CSc1nsc(SCC(=O)c2cc3c(cc2Cl)NC(=O)C3)n1` to `Cc1nnc(SCC(=O)c2cc3c(cc2Cl)NC(=O)C3)s1`, the “Percent Effect” value falls from 71.22% to 21.14%.

Compared with `Nc1nnc(SCC(=O)c2cc3c(cc2Cl)NC(=O)C3)s1`, `CN(C)CC1(O)CCN(C(=O)Cc2ccc(Cl)c(Cl)c2)C1` (stereo unspecified) is lower in “Percent Effect” value: 9.185% for the first, -11.99% for the second.

`CN(C)CC1(O)CCN(C(=O)Cc2ccc3c(c2)CCCC3)C1` (stereo unspecified) was tested, and the “Percent Effect” value was 27.93%.
